Shown are actives, neighbours in structure and some others; about 7.3% of the full set was active somewhere.
SNCA viab count – cell viability loss counter-screen | HEK-293-SNCA-luc viability, GF-AFC fluorescence, 24 h | actives 0.12% (n = 150,000) | Potency, µM (doses to about 57.1 µM), usual class: cytotoxic | AID 1671193; also: nearly all actives have a fitted effect of over 30% in size
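HEK-293-SNCA-luc cells (1500/well) plated 24 h, then exposed 24 h to a dilution series; GF-AFC added 30 min at 37C, fluorescence 405/540 nm; normalised to medium-only and DMSO wells, Hill fit.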
Luciferase inh – Photinus pyralis luciferase inhibition | Potency, µM (doses to about 115 µM), hits mostly inhibitors | purified P. pyralis luciferase, luminescence, biochemical | AID 1347043 | actives 2.5% (n = 76,000) | P08659; also: nearly all actives have a fitted effect of over 65% in size
Target sequence (P08659 whole entry, looked up): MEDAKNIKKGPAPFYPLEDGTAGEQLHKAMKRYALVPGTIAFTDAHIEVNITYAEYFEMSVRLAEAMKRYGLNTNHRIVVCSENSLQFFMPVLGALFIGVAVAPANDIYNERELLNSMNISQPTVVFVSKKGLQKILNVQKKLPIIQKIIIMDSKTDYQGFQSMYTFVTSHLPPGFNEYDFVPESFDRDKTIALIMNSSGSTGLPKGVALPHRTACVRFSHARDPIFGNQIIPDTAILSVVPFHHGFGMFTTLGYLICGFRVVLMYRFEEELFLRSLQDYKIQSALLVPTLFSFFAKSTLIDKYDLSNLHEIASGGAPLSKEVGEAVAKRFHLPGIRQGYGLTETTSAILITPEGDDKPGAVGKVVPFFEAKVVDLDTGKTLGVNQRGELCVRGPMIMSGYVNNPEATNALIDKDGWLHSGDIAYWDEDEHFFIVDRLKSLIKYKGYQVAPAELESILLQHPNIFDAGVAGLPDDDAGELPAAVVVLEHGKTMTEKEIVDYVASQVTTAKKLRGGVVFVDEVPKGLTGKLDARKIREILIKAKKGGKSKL
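Purified 10nM P. pyralis luciferase with 10uM D-luciferin and 10uM ATP in 50mM Tris acetate pH 7.5, 10mM Mg acetate, 0.01% Tween-20, 0.05% BSA. qHTS titration; luminescence read by CCD imager.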
NIH3T3 tox – kills NIH 3T3 cells; Potency, µM (top dose mostly 96.7 µM), hits mostly inhibitors; NIH 3T3 viability, CellTiter-Glo ATP luminescence, 48-72 h; actives 4.3% (n = 94,000); also: nearly all actives have a fitted effect of over 55% in size
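Viability of NIH 3T3 cells after 48 or 72 hr compound treatment at 37 °C was assessed by CellTiter-Glo, with luminescence imaged following a 10 min room-temperature step.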
SNCA expr inhib – inhibitors of alpha-synuclein (SNCA) gene expression | HEK-293 SNCA-luciferase knock-in, luminescence, 24 h | Potency, µM (top dose mostly 57.2 µM), hits mostly inhibitors | actives 0.17% (n = 140,000); also: nearly all actives have a fitted effect of over 45% in size
HEK cytotox – HEK 293 cell cytotoxicity; HEK 293 viability, ATP luminescence (CellTiter-Glo), 48-72 h; Potency, µM (top dose mostly 115 µM), most hits filed as inhibitors; actives 6.6% (n = 94,000); AID 1345083; also: nearly all actives have a fitted effect of over 60% in size
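Read-out: CellTiter-Glo ATP luminescence. Cells: HEK 293, 250 cells/well. Exposure: 48 or 72 hr, 37 degree Celsius.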
IP6K1 inhibitor – IP6K1 kinase inhibition; Q92551; IP6K1 kinase, ADP-Glo luminescence, 2 h; active compounds read low; activity change, % (series mostly up to about 58 µM); actives 0.81% (n = 140,000); AID 1645851; in the data active = activity change below about -25%
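ADP-Glo luminescence measures ADP made by human IP6K1 during a 2 h RT reaction with ATP/IP6 (mix at 1.3 mM/130 uM); top library doses 57.5 and 19.1 uM final.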
Of the large screens only hits and unclear results are named; the others gave an inactive call. Unless noted, calls follow the shape of the dose curve; as a rule, active = well fitted curve in the direction sought with a large enough effect; inconclusive = small, poorly fitted or top-dose-only effect, or another doubt; inactive = no such curve, though single readings can be large; an effect the other way counts as inactive or inconclusive.

CC(C)c1ccc(C(=O)N2CC3CC(C2)[C@H]2CCCC(=O)N2C3)cc1 (some centres not stated)	none
CCCS(=O)(=O)N1CCC(CC(=O)NCc2ccccc2)C1 (configuration not stated)	none
O=C(Nc1ccccc1)NC1CCN(Cc2cccc(-c3ccc(F)c(F)c3)c2)CC1	NIH3T3 tox 16µM, HEK cytotox 20µM (no result: Luciferase inh)
c1ccc(CCn2cnc3cccnc32)cc1	Luciferase inh 40µM
COc1ccc(CCNC(=O)c2cn3cc(-c4cccc(OC)c4)sc3n2)cc1	NIH3T3 tox inconclusive, HEK cytotox inconclusive (no result: Luciferase inh)
O=C(NCc1cccs1)c1cc(-c2cccs2)c2cccn2n1	NIH3T3 tox inconclusive, HEK cytotox 50µM (no result: Luciferase inh)
O=C(NCc1cccs1)c1ccc(CN2C(=O)NC3(CCS(=O)(=O)CC3)C2=O)cc1	none
CCC(=O)N(C1CCOCC1)C1CCN(S(=O)(=O)c2ccc(Cl)cc2C)CC1	HEK cytotox inconclusive
O=C(NCc1c[nH]c2ncccc12)c1cccnc1	none
Cc1csc(NC(=O)c2nc3c(o2)CCN(Cc2ccc(C#N)cc2)CC3)n1	Luciferase inh 22.4µM, NIH3T3 tox inconclusive, HEK cytotox inconclusive
COc1ccc(CC(=O)NC2CCCN(c3cc(-c4ccc(F)cc4)[nH]n3)C2)cc1OC (configuration not stated)	NIH3T3 tox inconclusive, HEK cytotox 45µM
O=C1CC2(CCN([S+](=O)([O-])c3cccc(C(F)(F)F)c3)CC2)Oc2cc(Cl)ccc21	NIH3T3 tox inconclusive, HEK cytotox 32µM
CNC(=O)N1CCC(C2CCN(C(=O)CCCc3ccccc3)C2)CC1 (configuration not stated)	Luciferase inh 25µM
COc1cccc(-c2ccnc(-c3nnc(C)n3C3CCCCC3)c2)c1	NIH3T3 tox 89µM, HEK cytotox 71µM
COc1ccc2c(c1)c1c(c(=O)n(Cc3ccccc3)c(=O)n1Cc1ccccc1Cl)n2C	SNCA expr inhib 3.16µM (no result: Luciferase inh, NIH3T3 tox, HEK cytotox)
O=C(c1cc(F)cc(F)c1)N1C[C@@H](CO)[C@H](c2nc(C3CC3)no2)C1	none
O=C(NCCc1noc(-c2ccncc2)n1)NC1CCCCC1	none
COc1ccc(OC)c(CNc2ncc(-c3ccc(Cl)cc3)n2C)c1	SNCA viab count inconclusive (no result: Luciferase inh, NIH3T3 tox, HEK cytotox)
Cc1ccc(C2Cn3nnc(C(=O)N4CCN(C(=O)c5cccc(N(C)C)c5)CC4)c3CO2)cc1 (configuration not stated)	Luciferase inh inconclusive, HEK cytotox 18µM
CSc1ccc(NC(=O)c2cc(-c3ccc[nH]3)n[nH]2)cc1	Luciferase inh 4.5µM
CN(C(=O)Nc1ccc(Cl)cc1)C1CCCc2ccccc21 (configuration not stated)	Luciferase inh 28µM, NIH3T3 tox inconclusive, HEK cytotox 89µM
COc1cccc(CC(=O)N2CC(Oc3ccc(-c4noc(-c5ccncc5)n4)cc3)C2)c1	SNCA viab count inconclusive, NIH3T3 tox inconclusive, SNCA expr inhib inconclusive, HEK cytotox 13µM
O=C(CCC1CCN(C(=O)c2ccccc2)CC1)NCCCN1CCCc2ccccc21	NIH3T3 tox inconclusive, HEK cytotox inconclusive
Cc1nn(-c2ccccc2)c2c1C(C(C)C)N(C1CCN(C(=O)C3CC3)C1)C2=O (configuration not stated)	NIH3T3 tox inconclusive, HEK cytotox inconclusive (no result: SNCA viab count, Luciferase inh, SNCA expr inhib)
